Experimental data as given in PubChem BioAssay AID651903 (Broad Institute, 2012).
Hit rate of the full screen: of about 22,000 compounds, about 1,100 (5%) were called active. Rule as the data show it: active = activity score above about 55%; inconclusive = no clear call, values can overlap the other calls; inactive = below that. The sample as a whole holds a higher share of actives than the screen did.

Test: T. cruzi growth inside host cells – cell-based, plate reader, single point, set 2, primary screen (AID 651903);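 also: parasites and compound incubated about four days before reading; 0% = median of neutral control wells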
Settings: intracellular Trypanosoma cruzi in host cells, at 5.01 µM, stronger effect = higher value

Row | Structure (SMILES) | activity score (inhibition)
1 | C[C@@H]1CN([C@@H](C)CO)C(=O)Cc2cc(NC(=O)Nc3ccccc3)ccc2O[C@@H]1CN(C)S(=O)(=O)c1ccc(F)cc1 | 5.25% (inactive)
2 | C[C@@H]1CN([C@@H](C)CO)C(=O)c2cccc(N(C)C)c2O[C@@H]1CN(C)S(C)(=O)=O | -23.1% (inactive)
3 | COc1ccc(NC(=O)N(C)C[C@@H]2Oc3ncc(-c4cccc(OC)c4)cc3C(=O)N([C@H](C)CO)C[C@@H]2C)cc1 | 16.6% (inactive)
4 | C[C@@H]1CN([C@H](C)CO)C(=O)c2cc(NC(=O)Cc3cn(C)c4ccccc34)ccc2O[C@H]1CN(C)S(C)(=O)=O | -9.14% (inactive)
5 | COc1ccc(CN(C)C[C@@H]2Oc3ccc(NS(=O)(=O)c4ccc(OC)cc4)cc3C(=O)N([C@H](C)CO)C[C@H]2C)cc1 | 3.29% (inactive)
6 | C[C@H](CO)N1C[C@H](C)[C@H](CN(C)C(=O)Nc2ccc3c(c2)OCO3)Oc2ncc(C#Cc3cccc(F)c3)cc2C1=O | 25.3% (inactive)
7 | COc1ccc(CN(C)C[C@@H]2Oc3ccc(NC(=O)Nc4ccc5c(c4)OCO5)cc3CC(=O)N([C@H](C)CO)C[C@H]2C)cc1 | 26.4% (inactive)
8 | C[C@@H]1CN([C@@H](C)CO)C(=O)c2cccc(NC(=O)C3CCOCC3)c2O[C@H]1CN(C)C(=O)NC1CCCCC1 | 2.53% (inactive)
9 | C[C@H](CO)N1C[C@H](C)[C@H](CN(C)Cc2ccc(Oc3ccccc3)cc2)Oc2c(NC(=O)CCCCCC(=O)Nc3ccccc3N)cccc2C1=O | 65.5% (active)
10 | Cc1noc(C)c1S(=O)(=O)N(C)C[C@H]1Oc2ccc(NC(=O)Nc3cccc4ccccc34)cc2CC(=O)N([C@@H](C)CO)C[C@H]1C | 23.8% (inactive)
11 | C[C@@H]1CN([C@H](C)CO)C(=O)Cc2cc(NC(=O)Cc3ccccc3)ccc2O[C@@H]1CN(C)Cc1ccccc1 | 5.2% (inactive)
12 | C[C@@H]1CN([C@H](C)CO)C(=O)Cc2cc(NC(=O)Nc3cccc4ccccc34)ccc2O[C@@H]1CN(C)Cc1ccc(C(F)(F)F)cc1 | 67.4% (active)
13 | C[C@@H]1CN([C@H](C)CO)C(=O)c2cccc(NC(=O)c3ccc(-c4nccs4)cc3)c2O[C@@H]1CN(C)C(=O)Nc1ccc(C(F)(F)F)cc1 | 38.2% (inactive)
14 | C[C@H](CO)N1C[C@H](C)[C@@H](CN(C)Cc2ccc(C(=O)Nc3ccccc3N)cc2)Oc2c(NC(=O)c3ccc(-c4nccs4)cc3)cccc2C1=O | 64% (active)
15 | Cc1ccc(S(=O)(=O)N(C)C[C@H]2Oc3c(NC(=O)c4ccc(-c5nccs5)cc4)cccc3C(=O)N([C@H](C)CO)C[C@H]2C)cc1 | 69.5% (active)
16 | COc1ccc(CN(C)C[C@@H]2Oc3c(NC(=O)C4CC4)cccc3C(=O)N([C@@H](C)CO)C[C@H]2C)cc1 | -27.5% (inactive)
17 | C[C@H]1CN([C@@H](C)CO)C(=O)Cc2cc(NC(=O)Cc3cn(C)c4ccccc34)ccc2O[C@H]1CN(C)Cc1ccccc1 | 11.1% (inactive)
18 | O=C(N/N=C/c1ccc(O)cc1Br)c1ccccc1O | -10.3% (inactive)
19 | C[C@@H]1CN([C@@H](C)CO)C(=O)c2cccc(NC(=O)Nc3ccc4c(c3)OCO4)c2O[C@H]1CN(C)C(=O)Nc1cccc2ccccc12 | -8.82% (inactive)

Row | Structure (SMILES) | activity score (inhibition)
20 | COc1ccc(S(=O)(=O)N(C)C[C@H]2Oc3ccc(NS(=O)(=O)c4ccc(F)cc4)cc3C(=O)N([C@H](C)CO)C[C@H]2C)cc1 | 6.09% (inactive)
21 | CC(C)NC(=O)Nc1cccc2c1O[C@H](CN(C)S(=O)(=O)c1ccccc1)[C@@H](C)CN([C@@H](C)CO)C2=O | 0.345% (inactive)
22 | CC(C)NC(=O)N(C)C[C@@H]1Oc2c(NC(=O)c3nc4ccccc4s3)cccc2C(=O)N([C@H](C)CO)C[C@H]1C | 47.9% (inactive)
23 | C[C@@H]1CN([C@H](C)CO)C(=O)Cc2cc(N(C)C)ccc2O[C@@H]1CN(C)Cc1ccccc1 | -5.53% (inactive)
24 | C[C@H](CO)N1C[C@H](C)[C@@H](CN(C)S(=O)(=O)c2ccc(F)cc2)Oc2ccc(NC(=O)CCC(F)(F)F)cc2C1=O | 4.98% (inactive)
25 | C[C@@H]1CN([C@@H](C)CO)C(=O)CCCn2cc(nn2)CO[C@@H]1CN(C)C(=O)c1ccncc1 | -21.4% (inactive)
26 | C[C@@H]1CN([C@H](C)CO)C(=O)Cc2cc(NC(=O)Cc3ccccc3)ccc2O[C@H]1CN(C)Cc1ccc(Oc2ccccc2)cc1 | 42.5% (inactive)
27 | C[C@@H]1CN([C@H](C)CO)C(=O)Cc2cc(NC(=O)Cc3cn(C)c4ccccc34)ccc2O[C@@H]1CN(C)S(=O)(=O)c1ccccc1 | 47.8% (inactive)
28 | O=C(NO)c1ccc(C(=O)N/N=C/c2ccc([N+](=O)[O-])c(O)c2)cc1 | 1.55% (inactive)
29 | C[C@@H]1CN([C@@H](C)CO)C(=O)c2cccc(NC(=O)Nc3ccc4c(c3)OCO4)c2O[C@@H]1CN(C)C(=O)Nc1ccc(F)cc1 | -15.6% (inactive)
30 | C[C@@H]1CN([C@@H](C)CO)C(=O)c2cccc(NC(=O)c3ccc(-c4nccs4)cc3)c2O[C@H]1CN(C)Cc1ccc(Cl)c(Cl)c1 | 85.3% (active)
31 | C[C@@H]1CN([C@H](C)CO)C(=O)Cc2cc(NC(=O)Nc3ccc4c(c3)OCO4)ccc2O[C@@H]1CN(C)Cc1ccc(C(=O)Nc2ccccc2N)cc1 | 63.9% (active)
32 | C[C@H]1CN([C@@H](C)CO)C(=O)Cc2cc(NC(=O)Nc3ccc(C(F)(F)F)cc3)ccc2O[C@H]1CN(C)Cc1ccc(C(=O)O)cc1 | -28.2% (inactive)
33 | Cc1ccc(S(=O)(=O)N(C)C[C@H]2Oc3ccc(NC(=O)Nc4cccc5ccccc45)cc3CC(=O)N([C@H](C)CO)C[C@H]2C)cc1 | 60.6% (active)
34 | C[C@H]1CN([C@@H](C)CO)C(=O)Cc2cc(NC(=O)Nc3ccc(C(F)(F)F)cc3)ccc2O[C@@H]1CN(C)S(=O)(=O)c1ccc(Cl)cc1 | -15.1% (inactive)
35 | C[C@H]1CN([C@@H](C)CO)C(=O)c2cccc(NC(=O)C3CCCCC3)c2O[C@H]1CN(C)Cc1ccc(C(F)(F)F)cc1 | 6.51% (inactive)
36 | C[C@@H]1CN([C@H](C)CO)C(=O)c2cccc(NC(=O)c3cnccn3)c2O[C@@H]1CN(C)Cc1ccc(C(=O)Nc2ccccc2N)cc1 | 67.2% (active)
37 | C[C@H](CO)N1C[C@H](C)[C@H](CN(C)S(=O)(=O)c2cccs2)Oc2ccc(NS(=O)(=O)c3ccc(Cl)cc3)cc2CC1=O | -17% (inactive)
